This is a sample that favours compounds with a hit; in the whole collection about 19% have one here.
HepG2 viability: qHTS for Inhibitors of TGF-b: Cytotox Counterscreen | actives 0.76% (n = 410,000) | HepG2 CAGA-GFP viability, ATP luminescence, 18 h | Potency, µM (titrated, usually from 46.1 µM), actives largely listed as cytotoxic
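HepG2 CAGA-GFP cells (1000/well, DMEM with 1% FBS) received compound, then TGF-beta at 500 pg/mL final, and were incubated 18 hours at 37 degrees C. Viability was read by CellTiter-Glo luminescence. Media-only wells were set as complete cell-killing and DMSO as no toxicity.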
IL1B secr inh: qHTS for Inhibitors of Inflammasome Signaling: IL-1-beta AlphaLISA Primary Screen; activity change, % at 57.5 µM; THP-1 LPS/ATP IL-1B secretion, AlphaLISA, 16 h; active compounds read low; AID 743279, 2014; actives 4.7% (n = 360,000); in the data active = activity change below about -50%; inconclusive = mostly about -30% to -49%
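Secreted IL-1B measured by AlphaLISA bead assay after 16 h compound exposure of THP-1 cells; compounds (final up to 57.5 uM) added 1 h before LPS (250 ng/mL) and ATP (1.25 mM) stimulation; lower signal means less secretion.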
TDP1 inh: qHTS Assay for Inhibitors of Tyrosyl-DNA Phosphodiesterase (TDP1); recombinant TDP1, AlphaScreen DNA substrate cleavage; Potency, µM (highest dose often 130 µM), most hits filed as inhibitors; actives 0.28% (n = 350,000); AID 485290, 2010; also: nearly all actives have a fitted effect of over 40% in size
Target sequence (Q9NUW8 whole entry, looked up): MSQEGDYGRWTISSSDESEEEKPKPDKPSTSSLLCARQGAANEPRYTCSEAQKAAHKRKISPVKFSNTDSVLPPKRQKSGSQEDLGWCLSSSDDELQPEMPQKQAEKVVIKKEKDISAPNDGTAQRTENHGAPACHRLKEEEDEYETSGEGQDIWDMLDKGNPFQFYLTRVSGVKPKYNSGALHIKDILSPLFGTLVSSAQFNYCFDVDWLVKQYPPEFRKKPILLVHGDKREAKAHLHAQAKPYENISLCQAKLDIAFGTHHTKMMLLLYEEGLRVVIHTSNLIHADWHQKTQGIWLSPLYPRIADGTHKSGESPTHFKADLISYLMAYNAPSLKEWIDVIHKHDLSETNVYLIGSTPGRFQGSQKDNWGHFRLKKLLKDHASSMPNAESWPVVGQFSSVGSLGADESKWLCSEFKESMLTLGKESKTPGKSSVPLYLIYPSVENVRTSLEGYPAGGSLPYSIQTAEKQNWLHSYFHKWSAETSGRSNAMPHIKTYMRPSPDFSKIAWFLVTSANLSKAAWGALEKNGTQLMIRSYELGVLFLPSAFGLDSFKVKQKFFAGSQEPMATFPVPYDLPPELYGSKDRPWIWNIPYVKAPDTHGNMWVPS
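E. coli-derived human Tdp1, 1 nM final. Cpd preinc 15 min RT; substrate 15 nM final, 5 min RT; AS bead mix 10 ug/ml final, 10 min RT. Signal loss = tyrosine-FITC cleavage. No-enzyme wells = max signal.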
DT40 TDP1 no CPT: qHTS for Inhibitors of human tyrosyl-DNA phosphodiesterase 1 (TDP1): qHTS in cells in absence of CPT. DT40 Tdp1-/- hTDP1 cells, no CPT, ATP luminescence, 48 h. Potency, µM (titrated, usually from 46.2 µM), most hits filed as inhibitors. actives 15% (n = 420,000); also: nearly all actives have a fitted effect of over 55% in size
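Chicken DT40 Tdp1-/- cells complemented with human TDP1, screened without camptothecin (DMSO vehicle only), 400 cells/well. Compounds pin-transferred, cells incubated at 37 °C for at least 48 hr. Growth read as ATP-dependent luminescence (CellTiter-Glo, 30 min at RT).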
TGFb inhibitor: qHTS for Inhibitors of TGF-b; AID 588855, 2011; actives 1.2% (n = 410,000); HepG2 CAGA-GFP TGF-b/SMAD3 reporter, GFP fluorescence, 18 h; TGF-beta stimulated, 500 pg/mL final; Potency, µM (titrated, usually from 46.1 µM), actives largely listed as inhibitors; also: nearly all actives have a fitted effect of over 65% in size
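Inhibition of TGF-beta-driven CAGA-GFP reporter expression in HEPG2 cells is measured by cellular GFP fluorescence after 18 h stimulation with 500 pg/mL recombinant TGF-beta in 1% FBS medium at 37 degrees C.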
DT40 TDP1 CPT: qHTS for Inhibitors of human tyrosyl-DNA phosphodiesterase 1 (TDP1): qHTS in cells in presence of CPT; chicken DT40 Tdp1-/-;hTDP1 cells + 20 nM CPT, ATP luminescence, 48 h; Potency, µM (highest dose often 46.2 µM), actives largely listed as inhibitors; actives 12% (n = 420,000); AID 686979, 2013; also: nearly all actives have a fitted effect of over 55% in size
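Cell growth measured by CellTiter-Glo luminescence after a minimum 48 h, 37 C compound exposure with 20 nM CPT in Tdp1-knockout DT40 cells stably expressing hTDP1, seeded 400/well; qHTS titration format.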
Of the large screens only hits and unclear results are named; the others gave an inactive call. Unless noted, calls follow the shape of the dose curve; as a rule, active = well fitted curve in the direction sought with a large enough effect; inconclusive = small, poorly fitted or top-dose-only effect, or another doubt; inactive = no such curve, though single readings can be large; an effect the other way counts as inactive or inconclusive.

CC1(Cc2ccccc2OC(F)(F)F)C(=O)Nc2c(Cl)ccc(Cl)c21 (centres undefined)	DT40 TDP1 no CPT 23µM, TGFb inhibitor 14µM, DT40 TDP1 CPT 16µM (no result: TDP1 inh)
Cc1ccc(-c2nn(-c3ccccc3)cc2C(=O)N2CCN(C3CCS(=O)(=O)C3)CC2)cc1 (centres undefined)	none
CCOC(=O)N1CCN(C(=O)c2cccc(N3C(=O)NC4CC3(C)Oc3ccc(Cl)cc34)c2)CC1 (centres undefined)	DT40 TDP1 no CPT 3.3µM, DT40 TDP1 CPT inconclusive
CCOC(=O)C1CCN(C(=O)c2cccc(S(=O)(=O)NCc3ccccc3)c2)CC1	DT40 TDP1 no CPT inconclusive
Cc1ccccc1CNCc1c(C(=O)O)c(C)n(Cc2ccc(F)cc2Cl)c1C	TGFb inhibitor inconclusive (no result: IL1B secr inh)
O=C(NCCC1=CCCCC1)c1ccc2c(c1)N(Cc1ccccc1)C(=O)c1ccccc1S2(=O)=O	DT40 TDP1 no CPT inconclusive, DT40 TDP1 CPT inconclusive (no result: IL1B secr inh, TGFb inhibitor)
O=C(N/N=C/c1ccccn1)c1cc(-c2ccc3ccccc3c2)n[nH]1	DT40 TDP1 no CPT inconclusive, TGFb inhibitor inconclusive, DT40 TDP1 CPT inconclusive (no result: TDP1 inh)
COc1cc(/C=C2\SC(=O)N(Cc3ccc(Cl)cc3)C2=O)cc([N+](=O)[O-])c1O	DT40 TDP1 no CPT 23µM, DT40 TDP1 CPT inconclusive
Cc1ccc(C)c(Nc2nn3c(=O)c4ccc(C(=O)NCCc5ccccc5)cc4nc3s2)c1	DT40 TDP1 no CPT 8.2µM, DT40 TDP1 CPT 3.7µM (no result: IL1B secr inh)
CC(C)(C)c1cc(C(=O)NCc2cc(F)cc3c2OCOC3)n(Cc2ccccc2)n1	DT40 TDP1 no CPT inconclusive, TGFb inhibitor inconclusive, DT40 TDP1 CPT inconclusive (no result: IL1B secr inh)
CCC1Oc2ccc(C)cc2N(CC(=O)N2CCN(c3ccc(F)cc3)CC2)C1=O (centres undefined)	DT40 TDP1 no CPT 18µM, TGFb inhibitor inconclusive, DT40 TDP1 CPT 21µM
COc1ccc(Cc2noc(CN3CCN(C4CCc5ccccc5C4)CC3)n2)cc1OC (centres undefined)	DT40 TDP1 no CPT 21µM, DT40 TDP1 CPT inconclusive
CCc1ccc(NC(=O)c2sc(-n3nc(C)c(Cc4ccc(OC)cc4)c3C)nc2C)cc1	none (no result: IL1B secr inh)
Cc1c(N2C(=O)/C(=C/C3CC=CCC3)SC2=S)c(=O)n(-c2ccccc2)n1C (centres undefined)	IL1B secr inh -59, DT40 TDP1 no CPT inconclusive, TGFb inhibitor inconclusive, DT40 TDP1 CPT 18µM (no result: TDP1 inh)
c1ccc(N2CCN(c3nc4cc5c(cc4s3)OCCO5)CC2)cc1	DT40 TDP1 CPT inconclusive
C=CC(=O)N=c1sc2ccccc2n1-c1ccccc1	HepG2 viability 4.5µM, IL1B secr inh -104, DT40 TDP1 no CPT 2.6µM, TGFb inhibitor 10µM, DT40 TDP1 CPT 2.6µM
CCn1ccc2cc(S(=O)(=O)N3CCC(C(=O)NCCc4ccc(C)cc4)CC3)ccc21	DT40 TDP1 no CPT inconclusive, DT40 TDP1 CPT inconclusive (no result: IL1B secr inh)
Cc1ccc(C)c(OCCC(=O)OCC(=O)NC2CCCC2)c1	none
CCCCOc1ccc(NC2=NC3(CCCC3)N=C(N)N2)cc1	DT40 TDP1 no CPT 16.4µM, DT40 TDP1 CPT 16.4µM
CN(CCCNC(=O)c1cccn2c(=O)c3ccccc3nc12)Cc1ccccc1	IL1B secr inh inconclusive, DT40 TDP1 no CPT inconclusive, TGFb inhibitor 11.2µM, DT40 TDP1 CPT 22.4µM
O=C(Oc1c(Br)cc([N+](=O)[O-])cc1Br)c1cccnc1	DT40 TDP1 no CPT inconclusive, TGFb inhibitor inconclusive, DT40 TDP1 CPT 18µM
COc1ccc(C(CC(=O)N2CCCC(C)C2)c2c(OC)cc(OC)c3ccc(=O)oc23)cc1 (centres undefined)	DT40 TDP1 no CPT 18µM, DT40 TDP1 CPT inconclusive
CC(=O)c1c(N2CCOCC2)[nH]c(-c2ccccc2)nc1=S	DT40 TDP1 no CPT inconclusive, DT40 TDP1 CPT 16µM
Cc1cccc(-n2c(-c3ccccc3)cn3c4c(=O)[nH]c(=O)n(C)c4nc23)c1	none (no result: IL1B secr inh, DT40 TDP1 no CPT, DT40 TDP1 CPT)
COc1ccc(C(CNC(=S)NCc2ccccc2)N2CCCC2)cc1 (centres undefined)	IL1B secr inh -72

Screening data as filed in PubChem.
